# Laboratory results reported in PubChem BioAssay (NCI).
# About 79,000 compounds went through this panel and 15% of them were active in at least one assay; those are over-represented in the sample as a whole. Unmarked numbers belong to inactive results. Activity calls are given as the source filed them. Rule as the data show it: active = growth inhibition above about 70%; inactive = the rest.
# Columns and labels:
# [1] = NCI Yeast Anticancer Drug Screen. Data for the rad52 strain (AID 147);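 also: 0% = growth of vehicle-treated control cultures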; details: S. cerevisiae rad52 mutant growth inhibition, active compounds read high
# Summary of the method: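 Genetically altered yeast (DNA damage repair defect) treated with compound; inhibition calculated relative to vehicle.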
# [2] = NCI Yeast Anticancer Drug Screen. Data for the rad50EPP+ strain (AID 151);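 also: 0% = growth of vehicle-treated control cultures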; details: S. cerevisiae rad50 mutant strain, active compounds read high
# Summary of the method: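 Strain rad50EPP+; compound exposure; % growth inhibition vs vehicle.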
# [3] = NCI Yeast Anticancer Drug Screen. Data for the mgt1 strain (AID 153); details: S. cerevisiae mgt1 mutant growth inhibition, active compounds read high
# Summary of the method: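 Read-out: yeast growth inhibition vs vehicle control. Strain mgt1, drawn from a panel altered in DNA damage repair or cell cycle control.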
# [4] = NCI Yeast Anticancer Drug Screen. Data for the rad50 strain (AID 155);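 also: 0% = growth of vehicle-only cultures of the same strain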; details: S. cerevisiae rad50 strain growth inhibition, active compounds read high
# Summary of the method: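 Genetically altered yeast (DNA repair pathway); compound treatment; growth inhibition vs vehicle ctrl.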
# [5] = NCI Yeast Anticancer Drug Screen. Data for the mec2-1 strain (AID 157); details: S. cerevisiae mec2-1 strain, active compounds read high
# Summary of the method: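 Cells of the genetically defined mec2-1 yeast strain are incubated with test compound. Inhibition of growth is calculated against vehicle-treated controls.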
# [6] = NCI Yeast Anticancer Drug Screen. Data for the rad14 strain (AID 159);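 also: 0% = growth of vehicle-treated control cultures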; details: S. cerevisiae rad14 strain growth inhibition, active compounds read high
# Summary of the method: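 Test compounds were applied to a repair-deficient yeast strain. Its growth was then compared with that of cultures given vehicle alone, and inhibition was expressed relative to those controls.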
# [7] = NCI Yeast Anticancer Drug Screen. Data for the CLN2oe strain (AID 163);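 also: 0% = growth of vehicle-only control cultures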; details: S. cerevisiae CLN2oe strain, active compounds read high
# Summary of the method: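 Strain altered in cell-cycle control, incubated with compound; growth compared to solvent-treated controls.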
# [8] = NCI Yeast Anticancer Drug Screen. Data for the cln2 rad14 strain (AID 165);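 also: 0% = growth equal to vehicle treated cultures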; details: S. cerevisiae cln2 rad14 strain, active compounds read high
# Summary of the method: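 The screen exposed genetically defined yeast (cln2 rad14) to test compounds and scored growth inhibition relative to vehicle-treated controls.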
# [9] = NCI Yeast Anticancer Drug Screen. Data for the bub3 strain (AID 167); details: S. cerevisiae bub3 mutant strain, active compounds read high
# Summary of the method: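 Yeast carrying a defined mutation is treated with each compound, and growth is compared with that of vehicle-exposed cells to give inhibition.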
# [10] = NCI Yeast Anticancer Drug Screen. Data for the wt2 strain (AID 169);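 also: 0% = growth of vehicle-treated yeast cultures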; details: S. cerevisiae wt2 strain growth inhibition, active compounds read high
# Summary of the method: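 Steps: yeast strain treated with compound; growth recorded; inhibition calculated relative to cultures given vehicle alone.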
# [11] = NCI Yeast Anticancer Drug Screen. Data for the mlh1 strain (AID 171);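 also: 0% = growth of vehicle-treated control cultures of the same strain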; details: S. cerevisiae mlh1 strain growth inhibition, active compounds read high
# Summary of the method: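 Yeast screen: mutant strain plus compound, growth scored against vehicle control wells.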
# [12] = NCI Yeast Anticancer Drug Screen. Data for the sgs1 strain (AID 173);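 also: 0% = growth of vehicle-only control cultures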; details: S. cerevisiae sgs1 mutant, active compounds read high
# Summary of the method: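 Inhibition of yeast growth served as the measure. The mutant strain was treated with each compound, and growth was normalised to cultures receiving vehicle alone.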
# [13] = NCI Yeast Anticancer Drug Screen. Data for the mlh1 rad18 strain (AID 175); details: S. cerevisiae mlh1 rad18 strain growth inhibition, active compounds read high
# Summary of the method: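 Compound-treated yeast growth, normalised to vehicle controls. Strain bears defined DNA repair mutations.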
# [14] = NCI Yeast Anticancer Drug Screen. Data for the rad18 strain (AID 177); details: S. cerevisiae rad18 mutant growth inhibition, active compounds read high
# Summary of the method: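 Inhibition values reflect reduced yeast growth compared with vehicle-treated controls, using a strain engineered with a DNA damage repair defect.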
# [15] = NCI Yeast Anticancer Drug Screen. Data for the wt1 strain (AID 149);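 also: 0% = growth of vehicle-treated wt1 cultures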; details: S. cerevisiae wt1 strain (SPY 50644) growth inhibition, active compounds read high
# Summary of the method: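 wt1 yeast, compound-treated; % growth inhibition vs vehicle control.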
# [16] = NCI Yeast Anticancer Drug Screen. Data for the sgs1 mgt1 strain (AID 161);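 also: 0% = growth of cultures given vehicle only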; details: S. cerevisiae sgs1 mgt1 strain, active compounds read high
# Summary of the method: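 Read-out: growth inhibition vs vehicle controls. Cells: mutant yeast strain deficient in DNA damage repair.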
# [17] = at 5.0 µM (retest, dose inferred, filed as 0.5)
# [18] = at 50.0 µM (retest, dose inferred, filed as 5.0)
smiles,measurement,setting,value
CN(C)Cc1cc(N=Nc2ccc(Cl)cc2)cc(CN(C)C)c1O,growth inhibition,[1]; at 1.2 µM,8%
same,growth inhibition,[1]; at 3.7 µM,8%
same,growth inhibition,[1]; at 11.0 µM,8%
same,growth inhibition,[1]; at 33.0 µM,16%
same,growth inhibition,[1]; at 100.0 µM,58%
same,growth inhibition,[2]; at 1.2 µM,-3%
same,growth inhibition,[2]; at 3.7 µM,-1%
same,growth inhibition,[2]; at 11.0 µM,15%
same,growth inhibition,[2]; at 33.0 µM,43%
same,growth inhibition,[2]; at 100.0 µM,91% (active)
same,growth inhibition,[3]; at 1.2 µM,13%
same,growth inhibition,[3]; at 3.7 µM,12%
same,growth inhibition,[3]; at 11.0 µM,13%
same,growth inhibition,[3]; at 33.0 µM,26%
same,growth inhibition,[3]; at 100.0 µM,13%
same,growth inhibition,[4]; at 1.2 µM,9%
same,growth inhibition,[4]; at 3.7 µM,7%
same,growth inhibition,[4]; [17],-15%
same,growth inhibition,[4]; at 11.0 µM,8%
same,growth inhibition,[4]; at 33.0 µM,10%
same,growth inhibition,[4]; [18],73% (active)
same,growth inhibition,[4]; at 50.0 µM,56.8%
same,growth inhibition,[4]; at 100.0 µM,25%
same,growth inhibition,[5]; at 1.2 µM,15%
same,growth inhibition,[5]; at 3.7 µM,17%
same,growth inhibition,[5]; [17],-5%
same,growth inhibition,[5]; at 11.0 µM,16%
same,growth inhibition,[5]; at 33.0 µM,14%
same,growth inhibition,[5]; [18],47%
same,growth inhibition,[5]; at 50.0 µM,88.9% (active)
same,growth inhibition,[5]; at 100.0 µM,15%
same,growth inhibition,[6]; at 1.2 µM,12%
same,growth inhibition,[6]; at 3.7 µM,13%
same,growth inhibition,[6]; at 11.0 µM,10%
same,growth inhibition,[6]; at 33.0 µM,11%
same,growth inhibition,[6]; at 100.0 µM,34%
same,growth inhibition,[7]; at 1.2 µM,23%
same,growth inhibition,[7]; at 3.7 µM,22%
same,growth inhibition,[7]; at 11.0 µM,26%
same,growth inhibition,[7]; at 33.0 µM,26%
same,growth inhibition,[7]; at 100.0 µM,18%
same,growth inhibition,[8]; [17],39%
same,growth inhibition,[8]; [18],98% (active)
same,growth inhibition,[8]; at 50.0 µM,44%
same,growth inhibition,[9]; at 1.2 µM,4%
same,growth inhibition,[9]; at 3.7 µM,2%
same,growth inhibition,[9]; [17],12%
same,growth inhibition,[9]; at 11.0 µM,2%
same,growth inhibition,[9]; at 33.0 µM,5%
same,growth inhibition,[9]; [18],73% (active)
same,growth inhibition,[9]; at 50.0 µM,91.2% (active)
same,growth inhibition,[9]; at 100.0 µM,3%
same,growth inhibition,[10]; at 1.2 µM,5%
same,growth inhibition,[10]; at 3.7 µM,5%
same,growth inhibition,[10]; at 11.0 µM,8%
same,growth inhibition,[10]; at 33.0 µM,15%
same,growth inhibition,[10]; at 100.0 µM,80% (active)
same,growth inhibition,[11]; at 1.2 µM,14%
same,growth inhibition,[11]; at 3.7 µM,12%
same,growth inhibition,[11]; at 11.0 µM,12%
same,growth inhibition,[11]; at 33.0 µM,10%
same,growth inhibition,[11]; at 100.0 µM,18%
same,growth inhibition,[12]; at 1.2 µM,4%
same,growth inhibition,[12]; at 3.7 µM,8%
same,growth inhibition,[12]; at 11.0 µM,15%
same,growth inhibition,[12]; at 33.0 µM,26%
same,growth inhibition,[12]; at 100.0 µM,95% (active)
same,growth inhibition,[13]; [17],4%
same,growth inhibition,[13]; [18],96% (active)
same,growth inhibition,[13]; at 50.0 µM,90.2% (active)
same,growth inhibition,[14]; at 1.2 µM,7%
same,growth inhibition,[14]; at 3.7 µM,8%
same,growth inhibition,[14]; at 11.0 µM,25%
same,growth inhibition,[14]; at 33.0 µM,15%
same,growth inhibition,[14]; at 100.0 µM,34%
COc1ccccc1/C=C1\Sc2scc(-c3cccc([N+](=O)[O-])c3)[n+]2C1=O,growth inhibition,[15]; at 1.2 µM,33%
same,growth inhibition,[15]; at 3.7 µM,91% (active)
same,growth inhibition,[15]; at 11.0 µM,99% (active)
same,growth inhibition,[15]; at 33.0 µM,98% (active)
same,growth inhibition,[15]; at 100.0 µM,94% (active)
same,growth inhibition,[2]; at 1.2 µM,11%
same,growth inhibition,[2]; at 3.7 µM,80% (active)
same,growth inhibition,[2]; at 11.0 µM,95% (active)
same,growth inhibition,[2]; at 33.0 µM,96% (active)
same,growth inhibition,[2]; at 100.0 µM,88% (active)
same,growth inhibition,[3]; at 1.2 µM,63%
same,growth inhibition,[3]; at 3.7 µM,98% (active)
same,growth inhibition,[3]; at 11.0 µM,99% (active)
same,growth inhibition,[3]; at 33.0 µM,94% (active)
same,growth inhibition,[3]; at 100.0 µM,91% (active)
same,growth inhibition,[4]; at 1.2 µM,47%
same,growth inhibition,[4]; at 3.7 µM,93% (active)
same,growth inhibition,[4]; [17],12%
same,growth inhibition,[4]; at 11.0 µM,98% (active)
same,growth inhibition,[4]; at 33.0 µM,92% (active)
same,growth inhibition,[4]; [18],96% (active)
same,growth inhibition,[4]; at 50.0 µM,85.7% (active)
same,growth inhibition,[4]; at 100.0 µM,91% (active)
same,growth inhibition,[5]; at 1.2 µM,67%
same,growth inhibition,[5]; at 3.7 µM,98% (active)
same,growth inhibition,[5]; [17],16%
same,growth inhibition,[5]; at 11.0 µM,99% (active)
same,growth inhibition,[5]; at 33.0 µM,96% (active)
same,growth inhibition,[5]; [18],96% (active)
same,growth inhibition,[5]; at 50.0 µM,89.1% (active)
same,growth inhibition,[5]; at 100.0 µM,90% (active)
same,growth inhibition,[6]; at 1.2 µM,28%
same,growth inhibition,[6]; at 3.7 µM,90% (active)
same,growth inhibition,[6]; at 11.0 µM,99% (active)
same,growth inhibition,[6]; at 33.0 µM,97% (active)
same,growth inhibition,[6]; at 100.0 µM,94% (active)
same,growth inhibition,[16]; [17],46%
same,growth inhibition,[16]; [18],98% (active)
same,growth inhibition,[16]; at 50.0 µM,89.3% (active)
same,growth inhibition,[7]; at 1.2 µM,46%
same,growth inhibition,[7]; at 3.7 µM,82% (active)
same,growth inhibition,[7]; at 11.0 µM,99% (active)
same,growth inhibition,[7]; at 33.0 µM,97% (active)
same,growth inhibition,[7]; at 100.0 µM,95% (active)
same,growth inhibition,[8]; [17],15%
same,growth inhibition,[8]; [18],96% (active)
same,growth inhibition,[8]; at 50.0 µM,87.6% (active)
same,growth inhibition,[9]; at 1.2 µM,70% (active)
same,growth inhibition,[9]; at 3.7 µM,96% (active)
same,growth inhibition,[9]; [17],92% (active)
same,growth inhibition,[9]; at 11.0 µM,99% (active)
same,growth inhibition,[9]; at 33.0 µM,95% (active)
same,growth inhibition,[9]; [18],95% (active)
same,growth inhibition,[9]; at 50.0 µM,83.8% (active)
same,growth inhibition,[9]; at 100.0 µM,84% (active)
same,growth inhibition,[10]; at 1.2 µM,18%
same,growth inhibition,[10]; at 3.7 µM,59%
same,growth inhibition,[10]; at 11.0 µM,98% (active)
same,growth inhibition,[10]; at 33.0 µM,98% (active)
same,growth inhibition,[10]; at 100.0 µM,95% (active)
same,growth inhibition,[11]; at 1.2 µM,34%
same,growth inhibition,[11]; at 3.7 µM,89% (active)
same,growth inhibition,[11]; at 11.0 µM,99% (active)
same,growth inhibition,[11]; at 33.0 µM,97% (active)
same,growth inhibition,[11]; at 100.0 µM,90% (active)
same,growth inhibition,[13]; [17],13%
same,growth inhibition,[13]; [18],96% (active)
same,growth inhibition,[13]; at 50.0 µM,89.2% (active)
same,growth inhibition,[14]; at 1.2 µM,14%
same,growth inhibition,[14]; at 3.7 µM,82% (active)
same,growth inhibition,[14]; at 11.0 µM,98% (active)
same,growth inhibition,[14]; at 33.0 µM,96% (active)
same,growth inhibition,[14]; at 100.0 µM,93% (active)
